Data reported in PubChem BioAssay (Tox21).
Results filed as inconclusive are left out. Where a call stands in place of a potency, no number is given. Unmarked numbers belong to inactive results. Activity calls are given as the source filed them. Unless noted, the call rests on the fitted dose curve; in most records, active means well fitted curve in the direction sought with a large enough effect in the repeat runs; inconclusive means weak or mixed curves; inactive means no such curve, though single readings can be large; an effect the other way counts as inactive or inconclusive.

Experiments:
[1] = qHTS assay to identify small molecule agonists of the vitamin D receptor (VDR) signaling pathway - cell viability counter screen (AID 743224); further: nearly all actives have a fitted effect of over 50% in size; further: potency means the concentration at half of the fitted maximal effect
How it was run: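 Compounds were pin-transferred onto VDR-bla cells plated 4 h earlier; following 16 h incubation at 37C, cell viability was quantified by CellTiter-Glo luminescence after 30 min at room temperature.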

[2] = qHTS assay to identify small molecule antagonists of the vitamin D receptor (VDR) signaling pathway - cell viability counter screen (AID 743225); further: nearly all actives have a fitted effect of over 50% in size
How it was run: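 HEK293T VDR-bla; cpd + 1a,25-(OH)2D3 3 nM final, 16 h 37C/5% CO2; B/G FRET substrate 2 h RT; then CellTiter-Glo 30 min RT, luminescence.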

[3] = qHTS assay to identify small molecule agonists of the endoplasmic reticulum stress response signaling pathway (AID 1159516; active means well fitted activation curve with a large enough effect in the signal ratio in the repeat runs, not every such curve was filed as active; the % refers to the signal ratio)
How it was run: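 Using a HeLa line with an ESRE-driven beta-lactamase gene, agonist activity was measured by FRET substrate fluorescence (460 and 530 nm emission) after cells were treated with compounds for 5 hr at 37 C and 5% CO2.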

[4] = qHTS assay to identify small molecule agonists of the endoplasmic reticulum stress response signaling pathway - cell viability counter screen (AID 1159517; calls by dose curve;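 further: HeLa cells carrying an ER stress response element beta-lactamase reporter; series mostly up to about 61 µM; nearly all actives have a fitted effect of over 50% in size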)
How it was run: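 Cpd-treated ESRE-bla HeLa (5 hr, 37 C) → LiveBLAzer 2 hr RT → CellTiter-Glo 30 min RT → luminescence.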

[5] = qHTS assay to identify small molecule antagonists of the retinoid-related orphan receptor gamma (ROR-gamma) signaling pathway - cell viability counter screen (AID 1159520); further: nearly all actives have a fitted effect of over 50% in size
How it was run: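 Tet-on ROR gamma CHO cells (1,000/well) were plated 4 hr, given compounds in DMSO for 2 hr at 37 C, then induced with 1 uM final doxycycline for 16 hr. Viability was read as ATP by CellTiter-Glo luminescence after 30 min.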

[6] = target: Nuclear receptor ROR-gamma (Homo sapiens) (UniProt P51449); experiment: qHTS assay to identify small molecule antagonists of the retinoid-related orphan receptor gamma (ROR-gamma) signaling pathway (AID 1159521; further: nearly all actives have a fitted effect of over 50% in size; further: potency means the concentration at half of the fitted maximal effect)
How it was run: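 Cells were plated, rested 4 h at 37 C, exposed to compounds for 2 h, then given 1 uM final doxycycline hyclate to induce RORγ expression. After 16 h, ONE-Glo luminescence from the ROR response element reporter was measured.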

[7] = qHTS assay to identify small molecule agonists of the AP-1 signaling pathway (AID 1159526; calls by dose curve)
[8] = qHTS assay to identify small molecule agonists of the RXR signaling pathway - cell viability counter screen (AID 1159529); further: nearly all actives have a fitted effect of over 50% in size; further: potency means the concentration at half of the fitted maximal effect
How it was run: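 Steps: seed RXR-alpha-UAS-bla HEK 293T cells in assay medium containing 2% charcoal-stripped FBS; incubate 5 hr; add compounds in DMSO; incubate 16 hr at 37 C; after the bla read, add CellTiter-Glo and read luminescence at 30 min.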

[9] = qHTS assay to identify small molecule antagonists of the retinoid acid receptor (RAR) signaling pathway - cell viability counter screen (AID 1159551); further: nearly all actives have a fitted effect of over 35% in size
How it was run: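 ATP-based viability, C3RL4 cells, 6 h at 37 C with 1 uM final retinol co-added after compound; luminescence read 30 min post CellTiter-Glo, RT.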

[10] = qHTS assay to identify small molecule agonists of the retinoic acid receptor (RAR) signaling pathway (AID 1159553)
How it was run: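 Quantitative high-throughput format: the Tox21 10K library was tested on C3RL4 RARE-luciferase cells for 6 hr at 37 C and 5% CO2, with luminescence measured after a 30 min room-temperature reagent step.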

[11] = qHTS assay to identify small molecule agonists of the NFkB signaling pathway - cell viability counter screen (AID 1159515; calls by dose curve; further: nearly all actives have a fitted effect of over 55% in size; further: potency means the concentration at half of the fitted maximal effect)
How it was run: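 Parallel cytotoxicity counter screen in ME-180 cells carrying an NFkB-response-element beta-lactamase reporter, 2,000 cells/well. Compound exposure lasted 5 hr at 37 C, 5% CO2. Cell viability was quantified by CellTiter-Glo luminescence.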

[12] = qHTS assay to identify small molecule agonists of the AP-1 signaling pathway - cell viability counter screen (AID 1159525; calls by dose curve; further: nearly all actives have a fitted effect of over 55% in size)
How it was run: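 Each titration point was normalised to DMSO and tetra n-octyl ammonium bromide controls. The read was Cell Titer Glo luminescence after 30 min at RT, following 5 h compound exposure of ME-180 AP-1-bla cells at 37 °C.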

[13] = target: Retinoic acid receptor RXR-alpha (Homo sapiens) (UniProt P19793); experiment: qHTS assay to identify small molecule agonists of the RXR signaling pathway (AID 1159527; calls by dose curve; further: nearly all actives have a fitted effect of over 35% in size)
How it was run: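 Cells plated at 2,000/well, rested 5 hr at 37 C, pin-dosed with DMSO compound solutions, incubated 16 hr, then loaded with B/G FRET substrate for 2 hr at RT before dual-emission fluorescence reading.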

[14] = qHTS assay to identify small molecule antagonists of the retinoic acid receptor (RAR) signaling pathway (AID 1159552; further: nearly all actives have a fitted effect of over 50% in size)
How it was run: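 Retinol at 1 uM final stimulated RARE-luciferase expression in C3RL4 cells exposed to test compounds for 6 hr at 37 C. Reduced luminescence, read 30 min after detection reagent, indicated pathway antagonism.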

Chain of Retinoic acid receptor RXR-alpha (Homo sapiens) (P19793 whole entry, looked up): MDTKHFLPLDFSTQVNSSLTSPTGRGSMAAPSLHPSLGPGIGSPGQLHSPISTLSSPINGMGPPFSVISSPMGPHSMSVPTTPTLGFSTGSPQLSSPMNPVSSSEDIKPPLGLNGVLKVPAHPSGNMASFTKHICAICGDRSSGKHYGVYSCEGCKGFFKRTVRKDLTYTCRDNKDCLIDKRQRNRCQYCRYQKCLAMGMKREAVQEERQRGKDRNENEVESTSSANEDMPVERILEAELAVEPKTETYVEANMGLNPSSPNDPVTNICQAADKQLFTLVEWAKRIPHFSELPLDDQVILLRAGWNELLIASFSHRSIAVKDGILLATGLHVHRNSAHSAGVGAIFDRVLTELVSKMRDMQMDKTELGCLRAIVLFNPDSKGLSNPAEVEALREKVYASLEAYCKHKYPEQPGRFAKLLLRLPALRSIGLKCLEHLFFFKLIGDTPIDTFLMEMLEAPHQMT

In the case of `O=C(O)C1(C(=O)O)CCC1.[NH2-].[NH2-].[Pt+2]`, the Potency [1] was “inactive”, the Potency [2] was “inactive” and the Potency [3] was “inactive”. The Potency [4] was “inactive”, the Potency [5] was “inactive” and the Potency [6] was “inactive”. The Potency [7] was “inactive”, the Potency [8] was “inactive” and the Potency [9] was “inactive”. For the same compound, the Potency [10] was “inactive”.

For `Nc1c(CC(=O)O)cccc1C(=O)c1ccc(Br)cc1`, the Potency [1] was “inactive”, the Potency [2] was “inactive” and the Potency [11] was “inactive”. The Potency [4] was “inactive”, the Potency [5] was “inactive” and the Potency [7] was “inactive”. For the same compound, the Potency [8] was “inactive”, the Potency [9] was “inactive” and the Potency [10] was “inactive”.

With `CN(C)CCN(Cc1ccccc1)c1ccccn1` the Potency [1] was “inactive”, the Potency [2] was “inactive” and the Potency [11] was “inactive”. For the same compound, the Potency [5] was “inactive”, the Potency [12] was “inactive” and the Potency [13] was “inactive”. For the same compound, the Potency [8] was “inactive” and the Potency [9] was “inactive”.

For `CC(C)O.CC(C)O.CCOC(=O)/C=C(\C)O.CCOC(=O)/C=C(\C)O.[Ti]`, the Potency [1] was “inactive”, the Potency [2] was “inactive” and the Potency [11] was “inactive”. For the same compound, the Potency [4] was “inactive”, the Potency [5] was “inactive” and the Potency [12] was “inactive”. The Potency [7] was “inactive”, the Potency [8] was “inactive” and the Potency [9] was “inactive”. For the same compound, the Potency [14] was “inactive” and the Potency [10] was “inactive”.

For `c1cc(CCCc2ccncc2)ccn1`, the Potency [1] was “inactive”, the Potency [2] was “inactive” and the Potency [11] was “inactive”. For the same compound, the Potency [12] was “inactive”, the Potency [7] was “inactive” and the Potency [13] was “inactive”. The Potency [8] was “inactive” and the Potency [9] was “inactive”.

With `c1ccc(C(O[C@H]2CCCN(CCc3ccc4c(c3)OCO4)C2)c2ccccc2)cc1` the Potency [1] was “inactive”, the Potency [2] was “inactive” and the Potency [11] was “inactive”. For the same compound, the Potency [4] was “inactive”, the Potency [5] was “inactive” and the Potency [12] was “inactive”. The Potency [8] was “inactive” and the Potency [9] was “inactive”.

With `COc1ccc(C(=O)c2ccc(OC)cc2O)c(O)c1` the Potency [2] was “inactive”, the Potency [11] was “inactive” and the Potency [4] was “inactive”. The Potency [6] was “inactive”, the Potency [12] was “inactive” and the Potency [7] was “inactive”. The Potency [8] was “inactive”, the Potency [9] was “inactive” and the Potency [14] was “inactive”.

In the case of `CCCCCCc1ccc(-c2ccc(C#N)cc2)cc1`, the Potency [1] was “inactive”, the Potency [2] was “inactive” and the Potency [11] was “inactive”. For the same compound, the Potency [4] was “inactive”, the Potency [5] was “inactive” and the Potency [12] was “inactive”. The Potency [7] was “inactive”, the Potency [8] was “inactive” and the Potency [9] was “inactive”. For the same compound, the Potency [14] was “inactive” and the Potency [10] was “inactive”.

For `NCCCN1CCOCC1`, the Potency [1] was “inactive”, the Potency [2] was “inactive” and the Potency [11] was “inactive”. The Potency [4] was “inactive”, the Potency [5] was “inactive” and the Potency [12] was “inactive”. The Potency [7] was “inactive”, the Potency [8] was “inactive” and the Potency [9] was “inactive”.

With `Cc1cccc(C)c1OCC(=O)N[C@@H](Cc1ccccc1)[C@@H](O)C[C@H](Cc1ccccc1)NC(=O)[C@H](C(C)C)N1CCCNC1=O` the Potency [1] was “inactive”, the Potency [2] was “inactive” and the Potency [11] was 19 µM (active). The Potency [4] was “inactive”, the Potency [6] was 29.8 µM (active) and the Potency [7] was “inactive”. The Potency [8] was 23.9 µM (active), the Potency [9] was “inactive” and the Potency [14] was “inactive”. The Potency [10] was “inactive”.

For `CCc1c(C(=O)NN2CCCCC2)nn(-c2ccc(Cl)cc2Cl)c1-c1ccc(Br)cc1`, the Potency [1] was 19.5 µM (active), the Potency [2] was “inactive” and the Potency [11] was “inactive”. For the same compound, the Potency [4] was “inactive”, the Potency [6] was 54.5 µM (active) and the Potency [12] was “inactive”. For the same compound, the Potency [7] was “inactive”, the Potency [8] was “inactive” and the Potency [9] was “inactive”. The Potency [10] was “inactive”.

With `S=C([S-])NCCNC(=S)[S-].[Mn+2]` the Potency [1] was “inactive”, the Potency [2] was “inactive” and the Potency [11] was “inactive”. For the same compound, the Potency [4] was “inactive”, the Potency [5] was “inactive” and the Potency [12] was “inactive”. The Potency [7] was “inactive” and the Potency [9] was “inactive”.
